A selection: hits, their analogues and other compounds. The true share with any hit is near 1.1%.
CatB mix inh = inhibitors of human cathepsin B in compound mixtures; P07858; Purified cathepsin B, AMC dipeptide fluorescence; inhibition, %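 (ten-compound pools at 5 µM per compound and 50 µM total)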; 62,000 tested, 0.06% active; in the data active = inhibition above about 22%, passing the limit was not always enough; inconclusive = no clear call, values can overlap the other calls;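 also: 0% = enzyme without compound and 100% = no enzyme blank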
CatB block = blocks human cathepsin B protease activity; P07858; purified cathepsin B, fluorogenic substrate, fluorescence; inhibition, %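 (tested at 10 µM)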; 63,000 tested, 0.1% active; in the data active = inhibition above about 21%;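 also: 0% = enzyme with no compound and 100% = no enzyme blank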
SK-BR-3 tox 24h = SK-BR-3 proliferation inhibitors; 41,000 tested, 0.47% active; SK-BR-3 viability, CellTiter-Glo ATP luminescence, 24 h; stronger effect = lower value; AID 847; viability, % at 10 µM;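 active = viability at or below the median of all test compounds minus 3 SD, in both replicates if run twice, cut at about 45% in these data; inconclusive = duplicate replicates that disagree with each other; inactive = viability above that cutoff in every replicate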;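 also: 100% = median untreated cell wells and 0% = median positive control drug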
CatS block = human cathepsin S inhibition | P25774 | recombinant cathepsin S, AMC dipeptide fluorescence, pooled mixtures | inhibition, %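 (tested at 5 µM per compound within 10-compound mixtures)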 | 62,000 tested, 0.06% active; in the data active = inhibition above about 32%, passing the limit was not always enough; inconclusive = no clear call, values can overlap the other calls;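 also: 0% = enzyme without compound and 100% = blank without enzyme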
Target sequence (P25774 115-331 limits assumed): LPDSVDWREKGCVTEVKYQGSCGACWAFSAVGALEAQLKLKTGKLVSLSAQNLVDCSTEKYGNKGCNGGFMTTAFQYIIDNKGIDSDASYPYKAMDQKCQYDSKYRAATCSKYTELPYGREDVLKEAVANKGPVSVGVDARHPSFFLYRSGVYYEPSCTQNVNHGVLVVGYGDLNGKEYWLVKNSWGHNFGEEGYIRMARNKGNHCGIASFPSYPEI
Her2 expr inh = Her2 kinase expression inhibition; 65,000 tested, 0.69% active; P04626; AID 645; HER2 level % of control, % at 10 µM; SKBR-3 HER2 protein level, AlphaScreen, 18-24 h; stronger effect = lower value;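 active = HER2 level under 5% of the carrier-only control; inconclusive = no clear call, values can overlap the other calls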;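 also: 100% = DMSO carrier and 0% = 500 nM PU-H71 HSP90 inhibitor; lower value means stronger loss of Her2 protein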
CatL block = inhibitors of human cathepsin L; P07711; purified cathepsin L, fluorogenic substrate, fluorescence; inhibition, %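 (tested at 10 µM)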; 58,000 tested, 0.17% active; in the data active = inhibition above about 45%;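 also: 0% = enzyme with no compound and 100% = no enzyme blank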
An asterisk follows results filed as active; ? = inconclusive; . = not tested or not shown.

SMILES	CatB mix inh	CatB block	SK-BR-3 tox 24h	CatS block	Her2 expr inh	CatL block
C=CS(=O)(=O)c1ccc(Oc2ccc(S(=O)(=O)C=C)cc2)cc1	5	0	?	39*	-22*	-3
O=C(Nc1ccc(N2CCN(C(=O)c3ccco3)CC2)c(Cl)c1)c1c(F)c(F)c(F)c(F)c1F	1	4	113	2	32	.
CN(C)S(=O)(=O)c1cccc(-c2nnc(SCc3ccc4c(c3)OCCO4)o2)c1	-9	-1	.	-20	101	4
Cn1nnnc1Sc1ncnc2scc(-c3ccc(F)cc3)c12	5	-4	.	10	-11*	17
CC(=O)NC(=O)NC1OC(=O)C(Cl)=C1Cl (stereo not drawn)	?	21*	101	9	69	25
O=C(OC(C(=O)NCc1ccc2c(c1)OCO2)c1ccc(Cl)cc1)c1ccco1 (stereo not drawn)	2	-1	123	-4	96	7
CC1CN(c2oc(COc3ccc(Cl)cc3Cl)nc2C#N)CC(C)O1 (stereo not drawn)	8	-2	.	35	-19*	-1
COc1cc(NC(=O)CCCC(=O)OCC(F)(F)C(F)F)nc(OC)n1	3	0	82	0	77	14
O=C(Nc1cccc2nsnc12)C1CC(=O)N(c2ccccc2)C1 (stereo not drawn)	9	7	42*	8	93	-16
Cc1ccc(-c2noc(C3CCCN(C(=O)c4c(F)cccc4F)C3)n2)cc1 (stereo not drawn)	2	-1	28*	0	0.1*	9
O=C1CC(Sc2nnc(-c3ccccc3)o2)C(=O)N1c1ccccc1 (stereo not drawn)	-11	3	114	6	8	19
COc1ccc(C(=O)C(OC(=O)CNC(=O)c2ccco2)c2ccccc2)cc1 (stereo not drawn)	12	21*	96	-2	112	68*
O=C(CN1CCN(Cc2ccc(Cl)cc2)C1=O)NCCN1CCCC1	0	1	.	2	122	.
CCCCCn1c(SCC#N)nc2cc(C(=O)NC3CCCCC3)ccc2c1=O	-1	-1	46	7	-20*	19
CSc1nc(N2CCN(CCO)CC2)c2sc3nc(-c4ccco4)c4c(c3c2n1)CCC4	-5	0	57	-1	19	72*
CCn1c(=O)c(C(=O)Nn2c(C)nc3ccccc3c2=O)c(O)c2ccccc21	-7	2	125	-1	53	-7
CCS(=O)(=O)CCSc1nc2ccccc2o1	5	5	100	7	89	17
O=C(Nc1ccc(Nc2ccccc2)cc1)C1CC1	-8	22*	97	-6	92	7
CN(C)c1ccc(/C(=N\O)c2ccccc2)cc1	0	3	.	-7	109	-1
CCOC(=O)CC(N)c1ccc2c(c1)OCO2 (stereo not drawn)	-2	-3	89	-3	-21*	11
C=C1Cn2c(nnc2-c2ccc(Cl)cc2)S1	-1	3	.	-2	82	1
C=CCn1c(SCc2nc3ccccc3c(=O)[nH]2)nnc1-c1cc2cc(Cl)ccc2o1	-1	1	?	3	3.3*	10
CCOC(=O)c1c(C)oc2c1c(C=NC1CCS(=O)(=O)C1)c(O)c1ccccc12 (stereo not drawn)	-1	2	56	2	63	8
N#Cc1c(N2CCOCC2)nc(N2CCCCC2)c2c1CCN(C1CCCCC1)C2	0	1	90	-7	75	1
Cc1ccc(NC(=O)N2CCCC2C(=O)NCCc2ccccc2)cc1 (stereo not drawn)	-1	-4	125	-3	98	7
SMILES	CatB mix inh	CatB block	SK-BR-3 tox 24h	CatS block	Her2 expr inh	CatL block
O=C(CSc1nc2ccccc2s1)Nc1ncccn1	-4	0	89	1	85	10
COCCN(CCOC)S(=O)(=O)c1ccc(C(=O)Nc2nnc(C)o2)cc1	-3	-4	19*	-9	104	-4
COc1ccc2nc(CC(C)(C)CC(=O)O)c[n+]([O-])c2c1	6	23*	93	-15	93	-12
COc1ccc(-c2csc(N(CC3CCCO3)C(=O)c3ccco3)n2)cc1 (stereo not drawn)	.	.	105	.	?	.
Cn1cnc2c1c(=O)[nH]c(=O)n2C	-6	-3	94	-14	-18*	8
CCN(CC)CC(O)Cn1c2ccccc2c2ccccc21 (stereo not drawn)	2	6	.	-4	64	11

Bioassay records: PubChem BioAssay, several laboratories
